Here are results for 46 compounds from article PMC4336329 (PLoS ONE, 2015).

Hit rate of the full screen: of about 310,000 compounds, about 14,000 (4.5%) showed an effect of 50% or more. Effects have a minus sign here. Shown is part of a subset that was picked to be rich in strong results.
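Note: peak tail current of the secondary pulse compared with the same well before compound.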

The target in this assay is human ether-à-go-go-related gene (hERG) potassium channel (human, UniProt Q12809). As to the kind of experiment: primary screen, population patch clamp on CHO cells stably expressing hERG; higher = less effect of the substance.
Sequence of human ether-à-go-go-related gene (hERG) potassium channel (Q12809 whole entry, looked up): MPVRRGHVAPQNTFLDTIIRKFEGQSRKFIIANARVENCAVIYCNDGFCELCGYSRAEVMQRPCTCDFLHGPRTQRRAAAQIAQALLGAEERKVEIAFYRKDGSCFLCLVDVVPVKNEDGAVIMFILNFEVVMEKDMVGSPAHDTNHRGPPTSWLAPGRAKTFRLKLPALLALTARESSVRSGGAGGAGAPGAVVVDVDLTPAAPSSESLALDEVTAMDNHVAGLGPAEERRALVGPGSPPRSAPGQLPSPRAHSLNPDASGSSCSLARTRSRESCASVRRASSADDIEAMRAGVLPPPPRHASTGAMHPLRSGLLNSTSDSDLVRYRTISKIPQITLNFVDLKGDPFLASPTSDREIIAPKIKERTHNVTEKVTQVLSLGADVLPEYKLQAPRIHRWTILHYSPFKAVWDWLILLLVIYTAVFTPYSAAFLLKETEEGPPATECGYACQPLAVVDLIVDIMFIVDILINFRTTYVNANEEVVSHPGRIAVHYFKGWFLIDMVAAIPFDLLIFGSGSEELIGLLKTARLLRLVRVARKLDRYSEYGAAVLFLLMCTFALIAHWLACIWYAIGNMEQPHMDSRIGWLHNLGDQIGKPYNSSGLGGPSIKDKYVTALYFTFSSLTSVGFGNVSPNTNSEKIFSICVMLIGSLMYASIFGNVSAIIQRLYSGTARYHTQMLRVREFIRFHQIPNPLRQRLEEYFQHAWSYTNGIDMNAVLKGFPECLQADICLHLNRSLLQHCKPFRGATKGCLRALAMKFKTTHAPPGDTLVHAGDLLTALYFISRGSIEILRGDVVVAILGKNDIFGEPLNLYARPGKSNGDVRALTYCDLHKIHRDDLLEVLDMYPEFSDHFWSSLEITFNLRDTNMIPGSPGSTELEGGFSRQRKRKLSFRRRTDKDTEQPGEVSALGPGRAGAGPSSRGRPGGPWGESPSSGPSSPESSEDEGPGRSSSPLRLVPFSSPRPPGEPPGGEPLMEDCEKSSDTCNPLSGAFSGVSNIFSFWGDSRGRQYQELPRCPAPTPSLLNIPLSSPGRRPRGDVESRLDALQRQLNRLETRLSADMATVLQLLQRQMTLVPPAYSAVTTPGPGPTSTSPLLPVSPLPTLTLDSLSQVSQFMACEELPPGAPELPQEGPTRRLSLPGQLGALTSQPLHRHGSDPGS
Regarding `O=C(O)C(=O)O.c1ccc(-c2ccccc2OCCCCN2CCCCCC2)cc1`, the “hERG current change (%, negative = inhibition) at 10uM” value is -77.5%.

For the compound `C=CCOc1ccccc1CN1CCCCCC1`, the “hERG current change (%, negative = inhibition) at 10uM” value is -18.9%.

`CSC(=Nc1ccccc1)Nc1ccccc1`: the “hERG current change (%, negative = inhibition) at 10uM” value was -15.8%.

Take `CC1CCN(CCCCOc2ccccc2[N+](=O)[O-])CC1.O=C(O)C(=O)O`: the “hERG current change (%, negative = inhibition) at 10uM” value is given as -26.3%.

Consider `O=C(c1cc(-c2ccc(Br)cc2)on1)N1CCCC1`, for which the “hERG current change (%, negative = inhibition) at 10uM” value is listed as 10.3%.

Consider `Cn1cc(CN2CCC(N3CCNC(=O)CC3)CC2)c(-c2ccccc2F)n1`, for which the “hERG current change (%, negative = inhibition) at 10uM” value is reported as 8.43%.

As for `C=CCSc1nnc2c(n1)OC(c1ccco1)Nc1ccccc1-2` (stereo not shown), the “hERG current change (%, negative = inhibition) at 10uM” value is reported as -7.61%.

Regarding `CC(C)(C)C(=O)NC1(C(F)(F)F)N=C2SCCN2C1=O` (stereo not shown), the “hERG current change (%, negative = inhibition) at 10uM” value is on record as -4.77%.

On to `CCN1CCN(c2ccc(S(=O)(=O)N3CCCCC3)cc2NC(=O)COc2ccc(F)cc2Cl)CC1`, for which the “hERG current change (%, negative = inhibition) at 10uM” value is listed as -65.1%.

With `CCOC(=O)C1CCN(S(=O)(=O)c2c(C)[nH]c(=O)[nH]c2=O)CC1`, the “hERG current change (%, negative = inhibition) at 10uM” value is recorded as -0.439%.

Take `CSc1cccc(NC(=S)N2CCC(N(C)C3CCCC3)CC2)c1`: the “hERG current change (%, negative = inhibition) at 10uM” value is -29.2%.

Take `O=C(CN1CCC(C(=O)c2ccc(Cl)cc2)CC1)Nc1ccc2c(c1)OCCO2`: the “hERG current change (%, negative = inhibition) at 10uM” value is -44.9%.

As to `CC(=O)c1ccc(NC(=O)CN2CCC(NC(=O)C3CCCCC3)CC2)cc1`, the “hERG current change (%, negative = inhibition) at 10uM” value amounted to -6.72%.

`CCN(CC)CCn1c2c(c(SCC(=O)Nc3ccc4c(c3)OCO4)nc1=O)CCC2`: the “hERG current change (%, negative = inhibition) at 10uM” value was determined as -39.2%.

With `O=C(Nc1nnc(Cc2ccc(Cl)cc2)s1)c1cccnc1`, the “hERG current change (%, negative = inhibition) at 10uM” value was 13.9%.

Consider `O=C(c1ccccc1)c1cc(-c2ccccn2)c(N2CCOCC2)s1`, for which the “hERG current change (%, negative = inhibition) at 10uM” value is reported as -29.4%.

For the compound `CC(C)C(CCNC1CCN(C)CC1)c1ccc(Cl)cc1` (stereo not shown), the “hERG current change (%, negative = inhibition) at 10uM” value is recorded as 11.3%.

In the case of `CN(Cc1ccccc1)C(=O)c1nc2ccccn2c1CNCCn1cccn1`, the “hERG current change (%, negative = inhibition) at 10uM” value stood at -32.3%.

Take `Cc1cc(NC(=O)CCCC(=O)OCC(F)(F)C(F)F)cc(C)c1C(=O)O`: the “hERG current change (%, negative = inhibition) at 10uM” value is recorded as 20.1%.

In the case of `Cc1ccc(-c2nnc3sc(CCc4ccccc4)nn23)cc1`, the “hERG current change (%, negative = inhibition) at 10uM” value is 6.39%.

Turning to `Cc1ccc(-c2csc3ncnc(N4CCN(C(=O)c5ccccc5)CC4)c23)cc1`, the “hERG current change (%, negative = inhibition) at 10uM” value was -30.5%.

For `COc1ccc(C(=O)C2CCCN(Cc3cn[nH]c3-c3ccc(F)cc3)C2)cc1OC` (stereo not shown), the “hERG current change (%, negative = inhibition) at 10uM” value was -66.5%.

Take `CS/C(=N\NC(N)=O)c1ccccc1`: the “hERG current change (%, negative = inhibition) at 10uM” value is listed as -8.24%.

Turning to `Cc1ccc(C(C)(C)C)cc1S(=O)(=O)Nc1ncnc2sccc12`, the “hERG current change (%, negative = inhibition) at 10uM” value is 12.2%.

Regarding `Cc1ccc2c(CN3CCN(CCO)CC3)cc(=O)oc2c1C`, the “hERG current change (%, negative = inhibition) at 10uM” value is -15.5%.

As to `O=C(Nc1ccnn1C1CCN(Cc2ccc(Cl)cc2)CC1)C1CCCC1`, the “hERG current change (%, negative = inhibition) at 10uM” value was -63.6%.

For the compound `COc1ccc(N2CCN(C(=O)C34CCC(C)(C(=O)C3)C4(C)C)CC2)cc1` (stereo not shown), the “hERG current change (%, negative = inhibition) at 10uM” value was -0.453%.

In the case of `Cc1ccc(C(=O)NC(=S)Nc2ccc(-c3cc4ccccc4oc3=O)cc2)c(C)c1`, the “hERG current change (%, negative = inhibition) at 10uM” value is 27.1%.

As to `O=C(NC1CCCc2ccccc21)C1CCN(S(=O)(=O)N2CCCCCC2)CC1` (stereo not shown), the “hERG current change (%, negative = inhibition) at 10uM” value was -12.8%.

Regarding `CCn1c2ccccc2c2cc(CC(N)=O)ccc21`, the “hERG current change (%, negative = inhibition) at 10uM” value worked out at 5.3%.

On to `CN(Cc1ccccc1)C(=O)c1nc2ccccn2c1CNCCCOc1cccnc1`, for which the “hERG current change (%, negative = inhibition) at 10uM” value is recorded as -52.3%.

As for `Cn1cccc1C(=O)OCc1csc(-c2ccccc2)n1`, the “hERG current change (%, negative = inhibition) at 10uM” value was -20.9%.

Consider `CSCCC(NC(=O)COc1ccccc1)C(=O)OCc1ccc([N+](=O)[O-])cc1` (stereo not shown), for which the “hERG current change (%, negative = inhibition) at 10uM” value is given as -70.8%.

Turning to `O=C(c1cccs1)N1CCC(c2nc(-c3ccc(S(=O)(=O)N4CCOCC4)cc3)no2)CC1`, the “hERG current change (%, negative = inhibition) at 10uM” value is -68.8%.

As for `Cc1cc(CSc2nc(C)cc(=O)[nH]2)c2ncccc2c1`, the “hERG current change (%, negative = inhibition) at 10uM” value amounted to -3.07%.

Regarding `CCN1CCSc2ccc(C(=O)NCc3ccccc3F)cc21`, the “hERG current change (%, negative = inhibition) at 10uM” value was -20.8%.

On to `O=C1CCN(CCc2ccccc2)CCN1[C@H](COc1ccccc1)Cc1ccccc1`, for which the “hERG current change (%, negative = inhibition) at 10uM” value was -78.6%.

Regarding `COc1ccc(-c2nnc(C3CCN(S(=O)(=O)c4ccccc4)CC3)o2)cc1`, the “hERG current change (%, negative = inhibition) at 10uM” value is -47.4%.

Take `COc1ccc(CN2CCCC(C(=O)c3ccc(Cl)cc3)C2)c(OC)c1` (stereo not shown): the “hERG current change (%, negative = inhibition) at 10uM” value is -75.2%.

On to `Cc1cc(C)c2sc(N(CCCN(C)C)C(=O)c3ccc(S(=O)(=O)N4CCc5ccccc5C4)cc3)nc2c1.Cl`, for which the “hERG current change (%, negative = inhibition) at 10uM” value was 4.44%.

On to `CC(=O)N1CCN(c2ccccc2NC(=O)c2cc3ccccc3o2)CC1`, for which the “hERG current change (%, negative = inhibition) at 10uM” value is reported as -49.8%.

As to `CC(=O)c1ccc(N2CCN(C(=O)c3cn(Cc4ccccc4)nc3-c3cccnc3)CC2)c(F)c1`, the “hERG current change (%, negative = inhibition) at 10uM” value is -50.2%.

With `COc1ccc(-c2nc3cc(C)ccn3c2NCC2CCCO2)cc1OC.Cl` (stereo not shown), the “hERG current change (%, negative = inhibition) at 10uM” value is -71.2%.

Regarding `Cc1ccccc1OCC(=O)Nc1cccc(S(=O)(=O)NC2=NCCCCC2)c1`, the “hERG current change (%, negative = inhibition) at 10uM” value is -7.89%.

For the compound `COc1ccc(/C=C/C(=O)N(C)C2CCS(=O)(=O)C2)cc1OC` (stereo not shown), the “hERG current change (%, negative = inhibition) at 10uM” value was 2.01%.

Consider `COc1ccc(C(C(O)C(=O)c2c[nH]c3ccccc23)N2CCN(c3ccccc3)CC2)cc1` (stereo not shown), for which the “hERG current change (%, negative = inhibition) at 10uM” value was -13.8%.
